# PubChem BioAssay AID488969 (Vanderbilt High Throughput Screening Facility, 2010)
# Whole data set: some 110,000 compounds, median “z-score” near -0.1, cut for the highest 2% near 2. This is one part of a sample in which the highest values are shown more often than they occur. Active and inactive are the calls of the source.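 Rule for the calls: active = z-score in the third read window above 3 or below -3; inactive = the rest.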 Residues, ends and D or L forms follow the SMILES beside them. *: point of attachment. OBn = c1ccc(CO*)cc1
# Molecular target: Metabotropic glutamate receptor 8 (Rattus norvegicus) (UniProt P70579)
# Assay: mGluR8 Gi/Go-coupled signaling modulation – cell-based, rat, thallium flux, HTS, primary screen (AID 488969)
# Conditions: HEK293 rat mGluR8, GIRK (G protein-gated inwardly rectifying potassium channel) thallium flux, FluoZin2; at 10 µM; stronger effect = higher value; submaximal glutamate (EC20) added with thallium
# Metabotropic glutamate receptor 8 (Rattus norvegicus), sequence (P70579 whole entry, looked up): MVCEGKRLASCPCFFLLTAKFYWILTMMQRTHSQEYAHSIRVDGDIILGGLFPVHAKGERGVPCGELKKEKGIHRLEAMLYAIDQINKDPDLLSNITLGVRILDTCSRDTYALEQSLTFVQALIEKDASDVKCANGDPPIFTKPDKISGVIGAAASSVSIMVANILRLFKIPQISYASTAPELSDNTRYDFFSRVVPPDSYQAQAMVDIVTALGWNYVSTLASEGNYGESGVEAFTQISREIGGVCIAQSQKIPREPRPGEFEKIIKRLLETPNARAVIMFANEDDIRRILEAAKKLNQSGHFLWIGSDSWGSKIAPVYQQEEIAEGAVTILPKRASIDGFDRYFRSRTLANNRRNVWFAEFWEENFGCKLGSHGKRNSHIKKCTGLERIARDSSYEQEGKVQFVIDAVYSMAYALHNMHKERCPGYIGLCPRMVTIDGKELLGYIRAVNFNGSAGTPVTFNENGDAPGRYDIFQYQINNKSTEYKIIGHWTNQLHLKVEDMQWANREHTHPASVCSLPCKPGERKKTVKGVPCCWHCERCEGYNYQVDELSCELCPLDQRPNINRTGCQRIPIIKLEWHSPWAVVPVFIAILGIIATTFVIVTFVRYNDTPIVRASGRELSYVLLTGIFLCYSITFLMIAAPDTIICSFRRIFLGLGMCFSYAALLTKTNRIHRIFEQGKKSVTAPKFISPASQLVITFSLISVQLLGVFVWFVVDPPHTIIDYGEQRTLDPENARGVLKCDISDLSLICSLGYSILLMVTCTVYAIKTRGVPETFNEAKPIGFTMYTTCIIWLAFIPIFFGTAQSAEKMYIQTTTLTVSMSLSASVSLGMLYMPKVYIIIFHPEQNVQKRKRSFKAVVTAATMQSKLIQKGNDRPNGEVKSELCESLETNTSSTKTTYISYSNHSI
row,Structure (SMILES),z-score
1,O=C(Nc1nnc(-c2ccc(Cl)cc2)o1)c1nc2ccccc2s1,4.07 (active)
2,COc1ccc(/C=C2\CCCc3c2nc2ccccc2c3C(=O)OCC(=O)c2c(N)n(C)c(=O)n(C)c2=O)cc1,-0.224
3,Cc1c(CN(C)CCc2ccccc2)c(=O)n(-c2ccccc2)n1C,-0.04
4,Cc1cc(NCCCN(C)C)n2nc(-c3cccs3)cc2n1,-0.0105
5,Cc1nc2cc(C(=O)OCC(=O)Nc3cccc(Cl)c3)ccc2n1-c1ccccc1,2.18
6,CC(=O)c1cccc(NC(=O)c2ccc(N(Cc3ccccc3)S(C)(=O)=O)cc2)c1,-0.207
7,CC(C)(C)NC(=O)C1CCCN(S(=O)(=O)c2cccc3cccnc23)C1 (stereo unspecified),-0.133
8,COc1ccc(OC)c(NC(=O)Cn2c(CCC(=O)O)ccc2-c2cccs2)c1,-0.116
9,CN(CC(=O)Nc1cccnc1)S(=O)(=O)c1ccccc1,-0.0827
10,C=CCNC(=O)C1CC(=O)N(c2ccc(OCC(=O)Nc3ccc(C)cc3)cc2)C1 (stereo unspecified),0.104
11,CCOc1ccccc1NC(=O)c1cccc(NC(=O)c2ccco2)c1,-0.729
12,CCCC(=O)n1nc(-c2cccnc2)nc1N,0.575
13,COc1ccc(N=C2C(=Nc3ccc(OC)cc3)N(c3ccc(OC)cc3)C(=S)N2C)cc1,-0.0804
14,O=C(N/C(=N\O)c1ccccc1)Nc1ccc(Cl)cc1,2.01
15,COc1ccccc1NC(=S)NC(NC(=O)c1ccco1)C(Cl)(Cl)Cl (stereo unspecified),-0.246
16,Fc1ccccc1N1CCN(C(c2cccs2)c2nnnn2CCc2ccccc2)CC1 (stereo unspecified),0.131
17,Cc1nn2c([nH]c(=O)c3ccccc32)c1C=O,0.184
18,O=C(NN=C1c2ccccc2-c2ccccc21)c1ccccc1Br,5.82 (active)
19,O=C(CSc1ncn(-c2ccccc2)n1)Nc1ccc(Br)cn1,-0.314

row,Structure (SMILES),z-score
1,Cc1oc(C(C)(C)C)cc1C(=O)Nc1cccc(C(=O)O)c1,-2.4
2,CC1CCN(CC(O)COC2CCC(C(C)(C)C)CC2)CC1 (stereo unspecified),4.18 (active)
3,COc1cc(NC(=O)C2CC2C)c(C(=O)O)cc1OC (stereo unspecified),-0.191
4,CCOC(=O)Cc1csc(NC(=O)c2ccncc2)n1,-0.235
5,O=C(CCNc1cc(Cl)cc(Cl)c1)c1cccs1,0.0113
6,CCCCN(CC)CCCNC(=O)c1cc2c(=O)n(C)c3ccccc3c2n1C,2.54
7,CCC(C)C(N)C(=O)NC(CCC(=O)OCc1ccccc1)C(N)=O (stereo unspecified) (H-Ile-Glu(OBn)-NH2; configuration not given here),0.0296
8,COc1ccc(/C=C/C(=O)Oc2ccc(/C=N\NC(=O)c3ccc(F)cc3)cc2)cc1,0.18
9,COc1ccc(-c2noc(-c3cc(Cl)ccc3Cl)n2)cc1OC,3.41 (active)
10,O=C(NCc1ccco1)c1cccc(S(=O)(=O)N2CCc3ccccc32)c1,-0.341
11,COc1ccccc1-c1noc(CCC(=O)Nc2cccc(C)c2)n1,-0.323
12,CCOc1ccc(NC(=S)N(CCCN2CCOCC2)Cc2cn(C)c3ccccc23)cc1,-0.232
13,c1ccc2nc3c(cc2c1)CCCCCC3,-0.0331
14,COc1ccc(NC(=O)CCNC(=O)Cn2cnc3ccccc3c2=O)c(OC)c1,-0.512
15,CC(=O)Oc1c(C(=O)c2nnc(C)o2)c(=O)n(Cc2ccccc2)c2ccccc12,2.07
16,Cc1ccc(S(=O)(=O)N(C)CC(=O)O/N=C(\N)c2ccc([N+](=O)[O-])cc2)cc1,-0.621
17,Fc1ccccc1NC(=S)NN(Cc1ccccc1)c1ccccc1,5.03 (active)
18,COc1ccc(OC)c(NC(=O)C2CCN(Cc3cnn(-c4ccccc4)c3-n3cccc3)CC2)c1,-0.109
19,O=C(NCCCN1CCCC1=O)c1ccccc1NS(=O)(=O)c1ccc(Br)cc1,-0.938

row,Structure (SMILES),z-score
1,O=C(Nc1cnc2ccccn2c1=O)c1ccc(Cl)cc1,-0.161
2,O=c1[nH]c(CS(=O)(=O)c2ccccc2)nc2ccccc12,3.08 (active)
3,CCOC(=O)c1sc2ncnc(NCc3ccco3)c2c1C,14.7 (active)
4,O=C(NC(=S)NNC(=O)c1ccccc1O)c1ccco1,0.576
5,Cc1ccccc1C(=O)N/N=C/c1ccc([N+](=O)[O-])s1,2.95
6,CC1(C)CC(=O)N(CC(=O)O)c2ccccc2S1(=O)=O,-0.22
7,CC(NC(=O)c1ccccc1NC(=O)CSc1nnnn1C)c1ccccc1 (stereo unspecified),2.05
8,CN(CCC#N)C(=O)COC(=O)c1ccc(Cl)c(S(N)(=O)=O)c1,0.0421
9,CC(C)(C)C1CCC(OC(=O)c2ccncc2)CC1 (stereo unspecified),0.0808
10,O=C(N/N=C\c1ccc(Sc2ccccn2)o1)c1cccc(F)c1,-0.471
11,CC1CCN(S(=O)(=O)c2ccc(NC(=O)CN3CCCC(C)C3)cc2)CC1 (stereo unspecified),0.282
12,COc1ccc(CCNC2=NCC(C)S2)cc1 (stereo unspecified),0.0523
13,CCOC(=O)Cc1csc(NC(=O)c2ccc(Cl)nc2)n1,0.0254
14,Oc1c(C=Nc2cccnc2)sc2ccccc12,-0.313
15,CC1(Br)C2CCCC1C2S(=O)(=O)c1ccccc1 (stereo unspecified),-0.376
16,COc1ccc(S(=O)(=O)n2ccc(C)n2)cc1C,-0.988
17,Cc1ccnc(N(C(=O)c2cccs2)C(=O)c2cccs2)c1,-0.0449
18,CN(C)C(=O)CN(c1ccc2c(c1)OCO2)S(C)(=O)=O,-0.0253
